NTR1 ag: NTR1 (human) agonism | activation, % at 20 µM | 330,000 tested, 0.17% active | P30989 | NTR1-U2OS beta-arrestin-GFP spot imaging, agonist mode;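 active = activation at or above 40% of the spot to cytoplasm intensity ratio, with at least 20 cells analyzed; inconclusive = wells under 20 cells, flagged as cytotoxic or low count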;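 also: 0% = DMSO without peptide and 100% = 100 nM NTR1 peptide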
Target sequence (P30989 whole entry, looked up): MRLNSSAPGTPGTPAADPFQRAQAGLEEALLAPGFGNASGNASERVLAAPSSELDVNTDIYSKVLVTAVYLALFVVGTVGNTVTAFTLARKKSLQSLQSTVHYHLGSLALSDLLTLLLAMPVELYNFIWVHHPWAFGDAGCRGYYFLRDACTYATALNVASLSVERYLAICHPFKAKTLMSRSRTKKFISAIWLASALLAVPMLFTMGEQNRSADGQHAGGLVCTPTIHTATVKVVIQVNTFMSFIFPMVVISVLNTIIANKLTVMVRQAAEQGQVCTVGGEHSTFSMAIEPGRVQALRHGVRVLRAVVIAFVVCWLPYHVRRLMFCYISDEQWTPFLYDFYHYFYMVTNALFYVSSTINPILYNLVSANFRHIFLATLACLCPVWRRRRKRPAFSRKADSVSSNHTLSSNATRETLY
VLA-4 inh: inhibition in a human VLA-4 binding assay; VLA-4 expressing cells, ligand binding flow cytometry; inhibition, % (about 7 µM as worked out from the volumes in the protocol); 330,000 tested, 0.2% active; AID 2557; in the data active = inhibition above about 50%
Pemphigus Ab inh: inhibitors of pemphigus antibody binding to human desmoglein-3 | binding (percent of control), % at 10 µM | 310,000 tested, 0.48% active | DSG3-coupled beads, scFv-anti-DSG3-GFP binding, flow cytometry; active compounds read low | P32926;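 active = binding more than 3 SD below its plate's average and above zero; inconclusive = below that plate limit but binding exactly zero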;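 also: hits lower antibody fragment binding to DSG3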
AI-2 QS modul: modulators of Vibrio harveyi AI-2 quorum sensing system; Vibrio harveyi JMH597 AI-2 luminescence/OD600 ratio, 9 h; active compounds read low; strain lacks LuxN and CqsS sensors; 0 = neutral-control median; activity change, % at 7.5 µM; 300,000 tested, 0.4% active; in the data active = activity change below about -75%, passing the limit was not always enough; inconclusive = no clear call, values can overlap the other calls;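 also: luminescence divided by OD600 gain over 9 h not by final OD600 alone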
VLA-4 mod pick: human VLA-4 allosteric modulation in cherry picked compounds; U937 cells, HUTS-21 LIBS mAb binding, flow cytometry; LDV ligand present at threefold Kd; 1,300 tested, 2% active; inhibition, % at 6.7 µM; shares compounds with VLA-4 inh; in the data active = inhibition above about 40%;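 also: 0% = ligand without compound and 100% = no ligand background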
* = called active by the depositor; ? = inconclusive; . = no result shown. Hits are enriched below; roughly 1.1% of the tested compounds scored in any of these assays.

SMILES	NTR1 ag	VLA-4 inh	Pemphigus Ab inh	AI-2 QS modul	VLA-4 mod pick
CCN(C[C@H]1N[C@@](Cc2ccccc2)(C(=O)OC)[C@H]2C(=O)N(Cc3ccccc3)C(=O)[C@@H]12)C(C)=O	5	8	108	.	3
O=C(COC(=O)c1ccc(Cl)c([N+](=O)[O-])c1)NC1CCCC1	4	8	88	10	.
C=C1C(O)[C@@H]2O[C@]3(CC[C@H](/C=C/C(C)[C@@H]4CC(C)=CC5(O[C@H](C[C@@](C)(O)CO)CCC5O)O4)O3)CC[C@H]2O[C@@H]1C(O)CC(C)[C@H]1OC2(CCCCO2)CCC1C (stereo partly specified)	-1	54*	.	.	52*
COc1cccc(CNC(=O)COC(=O)c2nc(Cl)c(Cl)c(Cl)c2Cl)c1	21	35	98	.	.
O=C(O)CCn1c(SCCOc2ccccc2)nc2ccccc21	-1	-11	113	-10	.
CCOc1ccc(NC(=O)CSc2nc3ccsc3c(=O)n2Cc2ccc(C(=O)O)cc2)cc1	.	.	96	.	.
CCOc1ccc(Nc2ccnc3cc(Cl)ccc23)cc1	6	-1	92	-47	.
Cc1cc(O)c(NC(=O)c2cc([N+](=O)[O-])ccc2Cl)cc1C	1	51*	106	29	-8
CCN(CC)S(=O)(=O)c1ccc(NC(=O)Cn2c(=O)oc3ccccc32)cc1	-2	7	99	-42	4
CCOC(=O)c1c(NC2=NS(=O)(=O)c3ccccc32)sc2c1CCC(C)C2 (stereo unspecified)	4	60*	78	5	5
O=C(Nc1ccccn1)C1CCN(C(=O)c2ccc(F)cc2)CC1	1	26	112	20	4
O=C(O)c1c(C(=O)O)c(-c2ccc(F)cc2)n2c1CCC2	0	44	101	23	-13
C[C@H]1CN(c2ccccc2)C(=O)[C@@H]1CC(=O)Nc1ccc(Br)cc1	.	.	108	.	.
CN(CC(=O)Nc1ccc(N2CCOCC2)cc1)C(=O)CCNC(=O)c1ccc(Br)cc1	-1	50*	115	14	-4
COc1ccc(OC)c(C2CC(=O)Nc3cc(OC)c(OC)c(OC)c32)c1 (stereo unspecified)	2	16	102	-18	5
c1ccc(-c2sc3ccccc3c2-c2ccc(OCCN3CCOCC3)cc2)cc1	3	6	105	.	-5
O=C(Nc1nc(-c2ccc(S(=O)(=O)N3CCCC3)cc2)cs1)c1ccco1	-1	0	91	22	.
CCOc1c(OC)cccc1C1CC(=O)Nc2cc3c(cc21)OCCO3 (stereo unspecified)	3	-10	106	-2	-6
O=C(Cn1ccc(C(F)(F)F)n1)Nc1cccc(S(=O)(=O)N2CCCCC2)c1	1	-1	96	2	.
CC(=O)c1ccsc1-c1c(C)cc2oc(=O)cc(-c3ccccc3)c2c1C	0	.	101	.	.
CCOC(=O)c1c(NC(=O)COC(=O)c2nc(Cl)ccc2Cl)sc(C(=O)N(C)C)c1C	2	-2	111	0	.
CCSc1nnc2c(n1)OC1(CCCC1)Nc1ccccc1-2	1	55*	97	11	0
Cc1ccc2oc(=O)n(CC(=O)N3CCOCC3)c2c1	2	2	.	6	1
O=C(NCCc1cccnc1)c1cc(COc2ccc(F)cc2Cl)on1	1	7	.	-31	.
CC(C)(C)NC(=O)Cn1c(=O)oc2ccc(Cl)cc21	-2	55*	102	3	-1
SMILES	NTR1 ag	VLA-4 inh	Pemphigus Ab inh	AI-2 QS modul	VLA-4 mod pick
O=C(O)CCN1C(=O)c2ccc(NC(=O)c3cccs3)cc2C1=O	0	1	97	24	.
C/C(=N\Nc1ccc(S(=O)(=O)N2CCCCC2)cn1)c1cccc(Br)c1	4	12	102	.	.
CCCOc1ncnc2c1[nH]c1ccc(OC)cc12	0	4	113	29	6
CN(CC(=O)Nc1cccc(F)c1)C(=O)Cn1c(=O)oc2ccccc21	-2	14	100	.	11
COC(=O)[C@]1(Cc2ccccc2)N[C@H](CN(C)S(=O)(=O)c2ccc(C(C)(C)C)cc2)[C@@H]2C(=O)N(Cc3ccccc3)C(=O)[C@@H]21	3	-16	96	.	-6
COc1ccc(-c2csc3nc(C(C)C)oc(=O)c23)cc1OC	2	0	107	16	.
O=C1Nc2ccc(F)cc2C12OCCO2	2	51*	88	17	0
COc1ccc(Br)cc1CNC(=O)CCCc1cn(C)c2ccccc12	0	53*	96	16	-4
CC(=O)Nc1ccc(S(=O)(=O)NCC(=O)NC(C)c2ccc(S(N)(=O)=O)cc2)cc1 (stereo unspecified)	0	-3	101	3	1
Cc1noc(C)c1CSCC(=O)Nc1cc(S(=O)(=O)N2CCCCC2)ccc1OC(C)C	-1	5	100	15	.

Screening data deposited in PubChem by several laboratories.
